BoNT-F LC inh = blocks Botulinum neurotoxin F light chain protease | Multiplex microsphere protease cleavage assay, flow cytometry | hit rate 0.22% among 360,000 | inhibition, % at 10 µM; in the data active means inhibition above about 35%, passing the limit was not always enough; inconclusive means no clear call, values can overlap the other calls
BJeLR lethal = kills HRASV12-expressing BJeLR cells. hit rate 0.17% among 300,000. inhibition, % (test concentration not listed). BJeLR (HRASV12) viability, CellTiter-Glo ATP luminescence, 48 h; in the data active means inhibition above about 50%; inconclusive means no clear call, values can overlap the other calls
Anthrax LF prot = inhibitors of Bacillus anthracis lethal factor protease | P15917 | multiplex microsphere protease cleavage assay, LF | inhibition, % at 10 µM | hit rate 0.12% among 360,000 | AID 588501
Target sequence (P15917 whole entry, looked up): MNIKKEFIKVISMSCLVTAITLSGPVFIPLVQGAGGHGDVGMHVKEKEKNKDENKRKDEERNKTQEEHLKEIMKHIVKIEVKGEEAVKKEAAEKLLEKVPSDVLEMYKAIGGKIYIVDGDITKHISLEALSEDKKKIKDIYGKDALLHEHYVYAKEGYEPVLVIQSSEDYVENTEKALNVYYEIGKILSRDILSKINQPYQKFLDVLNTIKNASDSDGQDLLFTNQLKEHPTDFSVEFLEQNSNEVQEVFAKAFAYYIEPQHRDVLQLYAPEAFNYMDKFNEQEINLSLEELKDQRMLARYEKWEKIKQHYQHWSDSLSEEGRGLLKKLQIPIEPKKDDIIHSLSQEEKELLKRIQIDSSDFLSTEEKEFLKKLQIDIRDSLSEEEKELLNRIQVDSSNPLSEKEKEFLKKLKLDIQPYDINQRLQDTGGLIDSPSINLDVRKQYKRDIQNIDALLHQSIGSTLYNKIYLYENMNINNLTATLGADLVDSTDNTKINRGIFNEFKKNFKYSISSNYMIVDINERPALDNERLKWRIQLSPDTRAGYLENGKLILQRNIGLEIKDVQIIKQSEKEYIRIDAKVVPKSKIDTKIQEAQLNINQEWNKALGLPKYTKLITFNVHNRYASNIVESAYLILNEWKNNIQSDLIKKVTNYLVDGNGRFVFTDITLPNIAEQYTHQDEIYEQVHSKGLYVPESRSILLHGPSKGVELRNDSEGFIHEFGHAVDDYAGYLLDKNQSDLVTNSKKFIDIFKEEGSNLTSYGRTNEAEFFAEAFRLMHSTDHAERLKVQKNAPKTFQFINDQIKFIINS
Autofluor counter = counter-screen for toxin protease inhibitors: compound fluorescence. AID 624483. compound autofluorescence counterscreen, microsphere flow cytometry; hits give high values. hit rate 3.1% among 360,000. fluorescence intensity (test concentration not listed); in the data active means fluorescence intensity above about 16000; inconclusive means no clear call, values can overlap the other calls
Vc quorum ag = quorum light induction in luxS cqsA deficient V. cholerae; V. cholerae BH1578 lux reporter, luminescence, 6 h; activation, % at 18.7 µM; hit rate 0.16% among 350,000; AID 588436; in the data active means activation mostly above about 9.7%, no sharp cut-off; inconclusive means no clear call, values can overlap the other calls; inactive means mostly below about 3.7%
BoNT A protease = inhibitors of Botulinum neurotoxin A light chain protease; inhibition, % at 10 µM; AID 588499; multiplex microsphere protease substrate cleavage, flow cytometry; hit rate 0.17% among 360,000
Numbers stand for hits. In the library only some 3.7% were active in any assay of this set; here they are far more common. Unless noted, no stated cut-off is given here; in the data, active means inhibition above about 30%; inconclusive means no clear call, values can overlap the other calls; inactive means below that.

How did CN1CCN(C(=O)CCCN2C(=O)/C(=C/c3cccc(Br)c3)SC2=S)CC1 do in these assays?
BoNT-F LC inh: inactive; BJeLR lethal: 90; Anthrax LF prot: inactive; Autofluor counter: inactive; Vc quorum ag: inactive; BoNT A protease: inactive

What do the screens show for `Cc1ccc(C(=O)/C=C/c2ccc(-c3ccc(C)cc3)o2)cc1`?
BoNT-F LC inh: inactive; BJeLR lethal: inactive; Anthrax LF prot: inactive; Autofluor counter: inactive; Vc quorum ag: inactive; BoNT A protease: 41

Results for O=C(CN1CCC(NC(=O)c2ccc(F)cc2)CC1)NCc1ccccc1F ?
BoNT-F LC inh: inactive; BJeLR lethal: inactive; Anthrax LF prot: inactive; Autofluor counter: 17206; Vc quorum ag: inactive; BoNT A protease: inactive

Results for COc1cc(Cl)ccc1OC1(C)CCN(Cc2c(F)cccc2F)C1 (stereo not drawn) ?
BoNT-F LC inh: inactive; Anthrax LF prot: inactive; Autofluor counter: inactive; Vc quorum ag: inactive; BoNT A protease: inactive

Results for Cc1nc2cc3ccccc3cc2n1C ?
BoNT-F LC inh: inactive; BJeLR lethal: inactive; Anthrax LF prot: inactive; Autofluor counter: inactive; Vc quorum ag: inactive; BoNT A protease: inactive

How did O=C(NCCN1CCC(n2c(=O)[nH]c3ccccc32)CC1)c1ccccc1C(F)(F)F do in these assays?
BoNT-F LC inh: inactive; Anthrax LF prot: inactive; Autofluor counter: inactive; BoNT A protease: inactive

How did Cc1cc(C)c(NC2=NS(=O)(=O)c3ccccc32)c(C)c1 do in these assays?
BoNT-F LC inh: inactive; BJeLR lethal: inactive; Anthrax LF prot: inactive; Autofluor counter: 22474; Vc quorum ag: inactive; BoNT A protease: inconclusive

Results for CCCCN1C(=O)C(=O)NC[C@@H]1CC1CCCCC1 ?
BoNT-F LC inh: inactive; Anthrax LF prot: inactive; Autofluor counter: inactive; BoNT A protease: inactive

How did CCc1ccc(/C=C2/SC(=S)N(CCC(=O)NCCCN3CCOCC3)C2=O)cc1 do in these assays?
BoNT-F LC inh: inactive; BJeLR lethal: 106; Anthrax LF prot: inactive; Autofluor counter: inactive; Vc quorum ag: inactive; BoNT A protease: inactive

Results for COc1ccccc1NC(=O)CNC(=O)c1ccccc1C ?
BoNT-F LC inh: inactive; BJeLR lethal: inactive; Anthrax LF prot: inactive; Autofluor counter: 24190; Vc quorum ag: inactive; BoNT A protease: inactive

How did COc1ccc(NC(=O)C[C@H]2C(=O)N(Cc3ccccc3)C[C@@H]2CSC)cc1 do in these assays?
BoNT-F LC inh: inactive; Anthrax LF prot: inactive; Autofluor counter: inactive; Vc quorum ag: inactive; BoNT A protease: inactive

Results for CCOC(=O)C1CCCN(Cc2ccc3c(c2)OCO3)C1 (stereo not drawn) ?
BoNT-F LC inh: inactive; BJeLR lethal: inactive; Anthrax LF prot: inactive; Autofluor counter: 16327; Vc quorum ag: inactive; BoNT A protease: inactive

Results for C[C@@H]1CCCCO[C@H](CN(C)C(=O)Cc2ccccc2)[C@H](C)CN([C@@H](C)CO)C(=O)c2cc(NC(=O)Nc3ccc(F)cc3)ccc2O1 ?
BoNT-F LC inh: inactive; Anthrax LF prot: inactive; Autofluor counter: inactive; Vc quorum ag: inactive; BoNT A protease: inactive

How did COc1ccc(CN2CC(C(=O)NCCc3ccccc3)CC2=O)cc1 (stereo not drawn) do in these assays?
BoNT-F LC inh: inactive; BJeLR lethal: inactive; Anthrax LF prot: inactive; Autofluor counter: 17837; Vc quorum ag: inactive; BoNT A protease: inactive

Results for CC1(Oc2ccc3ccccc3c2)CCN(Cc2cccn2-c2nccs2)C1 (stereo not drawn) ?
BoNT-F LC inh: inactive; Anthrax LF prot: inactive; Autofluor counter: inactive; Vc quorum ag: inactive; BoNT A protease: inactive

What do the screens show for `COc1cccc(C(NC(C)=O)c2nc(-c3ccc4ccccc4c3)cs2)c1` (stereo not drawn)?
BoNT-F LC inh: inactive; Anthrax LF prot: inactive; Autofluor counter: inactive; Vc quorum ag: inactive; BoNT A protease: inactive

How did CCOC(=O)Cn1c(=O)oc2cc(S(=O)(=O)NCCC(C)C)ccc21 do in these assays?
BoNT-F LC inh: inactive; BJeLR lethal: inactive; Anthrax LF prot: inactive; Autofluor counter: inactive; Vc quorum ag: inactive; BoNT A protease: inactive

How did Cc1onc(-c2ccccc2Cl)c1C(=O)O/N=C(\N)c1ccccc1 do in these assays?
BoNT-F LC inh: inactive; BJeLR lethal: inactive; Anthrax LF prot: inactive; Autofluor counter: 16593; Vc quorum ag: inactive; BoNT A protease: inactive

How did Cc1cc2n(n1)C(c1ccccc1)Nc1ccccc1-2 (stereo not drawn) do in these assays?
BoNT-F LC inh: inactive; Anthrax LF prot: inactive; Autofluor counter: 16831; Vc quorum ag: inactive; BoNT A protease: inactive

Results for CCN(CC)CCNC(=O)C(C)c1nn(CC)c(=O)c2ccccc12 (stereo not drawn) ?
BoNT-F LC inh: inactive; BJeLR lethal: inactive; Anthrax LF prot: inactive; Autofluor counter: 22461; Vc quorum ag: inactive; BoNT A protease: inactive

Results for Cc1ccc(S(=O)(=O)c2c(N)n(NC(=O)c3ccccc3C)c3nc4ccccc4nc23)cc1 ?
BoNT-F LC inh: inactive; BJeLR lethal: inactive; Anthrax LF prot: inactive; Autofluor counter: 22674; Vc quorum ag: inactive; BoNT A protease: inactive

How did CCC(=O)Nc1cc(C(=O)OCC(=O)c2ccccc2Cl)ccc1C do in these assays?
BoNT-F LC inh: inactive; BJeLR lethal: inactive; Anthrax LF prot: inactive; Autofluor counter: 20188; Vc quorum ag: inactive; BoNT A protease: inactive

What do the screens show for `O=C(CSc1nnc(-c2ccc(Br)cc2)o1)Nc1cccc2ccccc12`?
BoNT-F LC inh: inactive; BJeLR lethal: inactive; Anthrax LF prot: inactive; Autofluor counter: 23146; Vc quorum ag: inactive; BoNT A protease: inactive

How did C#CCSc1nnc(-c2cccc3ccccc23)o1 do in these assays?
BoNT-F LC inh: inactive; BJeLR lethal: inactive; Anthrax LF prot: inactive; Autofluor counter: 16238; Vc quorum ag: inactive; BoNT A protease: inactive

What do the screens show for `OCCNc1nc(Nc2ccc(Br)cc2)nc2ccccc12`?
BJeLR lethal: inactive

How did CC1(C(=O)NCc2ccccn2)CCN1C(=O)Cc1ccc(Cl)cc1Cl (stereo not drawn) do in these assays?
BoNT-F LC inh: inactive; Anthrax LF prot: inactive; Autofluor counter: inactive; Vc quorum ag: inactive; BoNT A protease: inactive

What do the screens show for `CC(C)C(C(=O)Nc1ccc2c(c1)OCO2)N1C(=O)c2ccccc2C1=O` (stereo not drawn)?
BoNT-F LC inh: inactive; Anthrax LF prot: inactive; Autofluor counter: 20817; Vc quorum ag: inactive; BoNT A protease: inconclusive

What do the screens show for `Cc1ccc2[nH]c3c(c2c1)CN(C(=O)CN1CCN(c2cccc(C)c2C)CC1)CC3`?
BoNT-F LC inh: inactive; BJeLR lethal: inactive; Anthrax LF prot: inactive; Autofluor counter: inactive; Vc quorum ag: inactive; BoNT A protease: inactive

What do the screens show for `Cc1cc(C)c(NC(=O)C(C)Sc2nc3ccc(N4C(=O)c5ccccc5C4=O)cc3s2)c(C)c1` (stereo not drawn)?
BoNT-F LC inh: inactive; BJeLR lethal: inactive; Anthrax LF prot: inactive; Autofluor counter: 16290; Vc quorum ag: inactive; BoNT A protease: inconclusive

What do the screens show for `CCOC(=O)C1=C(C)NC(SCC(N)=O)=C(C#N)C1c1ccccc1` (stereo not drawn)?
BoNT-F LC inh: inactive; BJeLR lethal: inactive; Anthrax LF prot: inactive; Autofluor counter: inactive; Vc quorum ag: inactive; BoNT A protease: inactive

Results for COc1cc(CNC2CCCCCC2)cc(OC)c1OC ?
BoNT-F LC inh: inactive; BJeLR lethal: inactive; Anthrax LF prot: inactive; Autofluor counter: 22719; Vc quorum ag: inactive; BoNT A protease: inactive
